“And” between values parts separate entries of the source, which are not always exact repeats. Identical values can stand only once. Records with an inconclusive call do not appear. Where a structure was tested more than once in an assay, its records may differ in their call. The source made the active and inactive calls. How the source made its calls: active means hit-call score of the fitted dose curve at least 0.9, where 1 is the maximum; inconclusive means response in the unintended direction; inactive means score below 0.9.
target: Peroxisome proliferator-activated receptor gamma (Homo sapiens) (UniProt P37231); test: ATG_PPARg_TRANS: Attagene TRANS-FACTORIAL HepG2 Assay for human Peroxisome Proliferator-activated Receptor-gamma (PPARg) (AID 2283007)
Sequence (P37231 whole entry, looked up): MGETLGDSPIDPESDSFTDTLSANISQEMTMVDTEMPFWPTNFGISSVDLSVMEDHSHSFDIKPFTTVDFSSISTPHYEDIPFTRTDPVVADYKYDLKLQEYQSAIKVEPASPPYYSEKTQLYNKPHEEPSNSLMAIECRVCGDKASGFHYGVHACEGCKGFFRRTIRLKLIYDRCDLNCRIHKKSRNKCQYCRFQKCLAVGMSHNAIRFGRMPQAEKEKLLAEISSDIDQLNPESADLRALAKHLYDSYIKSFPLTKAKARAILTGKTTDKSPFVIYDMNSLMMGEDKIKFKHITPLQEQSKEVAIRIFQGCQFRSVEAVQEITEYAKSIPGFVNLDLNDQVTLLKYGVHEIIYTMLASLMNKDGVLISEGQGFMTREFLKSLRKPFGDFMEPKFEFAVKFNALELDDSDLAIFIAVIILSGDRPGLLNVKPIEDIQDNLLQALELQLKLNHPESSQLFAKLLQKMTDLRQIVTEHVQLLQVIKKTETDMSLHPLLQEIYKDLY
Procedure: ATG_TRANS is a cell-based, multiplexed-readout assay that uses HepG2, a human liver cell line, with measurements taken at 24 hours after chemical dosing in a 24-well plate.ATG_PPARg_TRANS is one of 30 assay component(s) measured or calculated from the ATG_TRANS assay. It is designed to make measurements of mRNA induction, a form of inducible reporter, as detected with fluorescence intensity signals by Reverse transcription polymerase chain reaction (RT-PCR) and Capillary electrophoresis technology.Data from the assay component ATG_PPARg_TRANS was analyzed into 1 assay endpoint. This assay endpoint, ATG_PPARg_TRANS, was analyzed in the positive analysis fitting direction relative to DMSO as the negative control and baseline of activity. Using a type of inducible reporter, measures of mRNA for gain-of-signal activity can be used to understand the reporter gene at the transcription factor-level as they relate to the gene PPARG. Furthermore, this assay endpoint can be referred to as a primary readout, because this assay has produced multiple assay endpoints where this one serves a reporter gene function. To generalize the intended target to other relatable targets, this assay endpoint is annotated to the nuclear receptor intended target family, where the subfamily is non-steroidal.
Human liver HepG2 cells are transiently transfected with multiple reporter transcription units (MRTUs) in 6-well plates using FuGene 6 reagent (Roche; 3 ml FuGene/1 mg DNA). The MRTU constructs are regulated by a cis-regulating element (promoter). […] A major difference between the CIS and TRANS system is that in CIS activities of endogenous TFs are measured, whereas the TRANS assay evaluates changes in activities of exogenous, chimeric NR-Gal4 proteins. […] At the end of 24 hour incubation, total RNA was isolated using TriZol reagent (Invitrogen). The isolated RNA is then reverse-transcribed using oligo(dT) primer and Mo-MLV reverse transcriptase (Invitrogen) with DNAse I (Ambion) treatment for 30 min. The one-tenth of the produced cDNA was amplified by PCR using Taq DNA polymerase (Invitrogen) and two reporter sequence-specific primers. The PCR products were fluorescently labeled by primer extension with 6-arboxyfluorescein (6-FAM) 5'-labeled reporter sequence-specific primer (2 min at 95 C, 20 s at 68 C and 10 min at 72 C) and these products were digested with 5U of HpaI (New England Biolabs) for 2h at 37 C. The fragments were purified using Qiaquick PCR columns (Qiagen), analyzed on an ABI 3130xL genetic analyzer (Applied Biosystems) with peak positions identified by using a set of X-rhodamine (ROX)-labeled MapMarker1000 molecular weight standards (BioVentures). The raw capillary electrophoresis data was processed using Attagraph software (Attagene).

| SMILES | outcome | AC50 |
| --- | --- | --- |
| CC(=O)[C@H]1CC[C@H]2[C@@H]3CCC4=CC(=O)CC[C@]4(C)[C@H]3CC[C@]12C | inactive |  |
| COC(=O)c1c(Cl)nn(C)c1S(=O)(=O)NC(=O)Nc1nc(OC)cc(OC)n1 | inactive |  |
| OB(O)O | inactive |  |
| CCCCOC(=O)C(C)Oc1ccc(Oc2ccc(C(F)(F)F)cn2)cc1 (stereo not given) | inactive |  |
| CCOC(=O)C(C)Oc1ccc(Oc2nc3ccc(Cl)cc3o2)cc1 (stereo not given) | inactive |  |
| O=C(c1ccccc1)C1CCCCC1 | inactive | 61.5 µM (active) |
| O=C(Nc1ccc([N+](=O)[O-])cc1Cl)c1cc(Cl)ccc1O | inactive |  |
| CCOC(=O)C(C)Oc1ccc(Oc2cnc3cc(Cl)ccc3n2)cc1 (stereo not given) | inactive |  |
| C=CCOC(Cn1ccnc1)c1ccc(Cl)cc1Cl (stereo not given) |  | 71.7 µM (active) |
| CCN(CC)C(=O)c1cccc(C)c1 | inactive |  |
| CC(C)(c1ccc(O)cc1)c1ccc(O)cc1 | inactive | 14.2 µM (active) and 18.3 µM (active) and 25.8 µM (active) |
| COC(=O)c1ccccc1C(=O)O | inactive |  |
| c1ccc(Nc2ccccc2)cc1 |  | 50 µM (active) |
| CCCCOCCOCCOCc1cc2c(cc1CCC)OCO2 |  | 16.9 µM (active) |
| c1ccc2[nH]c(-c3cscn3)nc2c1 | inactive |  |
| CCCOC(=O)NCCCN(C)C | inactive |  |
| N[C@@H](Cc1cc(I)c(Oc2ccc(O)c(I)c2)c(I)c1)C(=O)O | inactive | 49.8 µM (active) and 34.9 µM (active) and 4.02 µM (active) |
| CC(C)CCCCCCc1ccc(O)cc1 | inactive | 11.1 µM (active) |

| SMILES | outcome | AC50 |
| --- | --- | --- |
| COc1c(Cl)ccc(Cl)c1C(=O)O | inactive |  |
| COCCO | inactive |  |
| CN(C)C(=O)Nc1ccc(Cl)c(Cl)c1 | inactive |  |
| N#CSCSc1nc2ccccc2s1 | inactive | 23.1 µM (active) |
| C#CCOC(=O)[C@@H](C)Oc1ccc(Oc2ncc(Cl)cc2F)cc1 | inactive |  |
| CC(=O)S[C@@H]1CC2=CC(=O)CC[C@]2(C)[C@H]2CC[C@@]3(C)[C@@H](CC[C@@]34CCC(=O)O4)[C@H]12 | inactive |  |
| CCOC(=O)COc1cc(-n2ncc(C(F)(F)F)c(C)c2=O)c(F)cc1Cl | inactive |  |
| COC(=O)c1ccc(CNS(C)(=O)=O)cc1S(=O)(=O)NC(=O)Nc1nc(OC)cc(OC)n1 | inactive |  |
| C[C@]12C[C@H](O)[C@H]3[C@@H](CCC4=CC(=O)CC[C@@]43C)[C@@H]1CC[C@@H]2C(=O)CO | inactive |  |
| CCOC(=O)NCCOc1ccc(Oc2ccccc2)cc1 |  | 19.3 µM (active) |
| CCC(C)OC(=O)N1CCCCC1CCO (stereo not given) | inactive |  |
| COC(=O)c1ccccc1S(=O)(=O)NC(=O)Nc1nc(OC(F)F)cc(OC(F)F)n1 | inactive |  |
| CCN(Cc1c(F)cccc1Cl)c1c([N+](=O)[O-])cc(C(F)(F)F)cc1[N+](=O)[O-] | inactive |  |
| C#C[C@]1(O)CC[C@H]2[C@@H]3CCC4=CC(=O)CC[C@@H]4[C@H]3CC[C@@]21CC | inactive |  |
| CCCCC(CC)CN1C(=O)C2C3C=CC(C3)C2C1=O (stereo not given) |  | 50 µM (active) |
| O=C(c1ccc(O)cc1O)c1ccc(O)cc1O |  | 49.1 µM (active) [middle of 4 runs] |
| CCCCOC(=O)[C@@H](C)Oc1ccc(Oc2ccc(C(F)(F)F)cn2)cc1 | inactive |  |

From PubChem BioAssay (EPA / NIEHS)
